# Results reported in paper PMC7862700, “An all-to-all approach to the identification of sequence-specific readers for epigenetic DNA modifications on cytosine”.
# How the values were obtained:
# Experiment in all cases: DAPPL (digital affinity profiling via proximity ligation, sequencing); 10 mM Tris-HCl pH 7.5, 50 mM NaCl, 1 mM DTT, 4% glycerol, room temperature, 30 min; GST-TFs on glutathione beads, 16-mer random dsDNA library, 0.1% formaldehyde crosslink after washing; high values mean tight binding
# [1] = biological target: T1, FLI1 (Homo sapiens, UniProt Q01543 1-452); details: protein: recombinant; tags: N-terminal GST; dsDNA, one strand shown
# T1 sequence: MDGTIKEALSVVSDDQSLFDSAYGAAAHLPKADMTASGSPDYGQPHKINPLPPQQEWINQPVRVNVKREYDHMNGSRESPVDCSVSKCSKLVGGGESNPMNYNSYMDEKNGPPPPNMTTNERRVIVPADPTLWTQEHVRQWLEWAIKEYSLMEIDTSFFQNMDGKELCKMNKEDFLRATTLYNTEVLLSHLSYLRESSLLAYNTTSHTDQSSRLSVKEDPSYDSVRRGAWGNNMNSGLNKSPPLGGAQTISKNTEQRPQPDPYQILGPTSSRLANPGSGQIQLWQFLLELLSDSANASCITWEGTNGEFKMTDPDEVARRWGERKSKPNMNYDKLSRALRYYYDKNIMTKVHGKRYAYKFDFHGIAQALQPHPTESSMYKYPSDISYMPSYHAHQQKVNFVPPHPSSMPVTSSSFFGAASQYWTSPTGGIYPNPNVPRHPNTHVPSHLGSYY
# Procedure, shortened: (§1)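 Binding signal is defined as a hexamer's read frequency for one factor over its frequency for the tag-only sample. To obtain reads, GST-fused human transcription factors were expressed in yeast, captured on glutathione beads, barcoded with DNA and pooled with that sample. Pools met 200 nmole of a 16-mer random double-stranded DNA library in Tris/NaCl/DTT/glycerol buffer for 30 min at room temperature before washing, 0.1% formaldehyde crosslinking, proximity ligation (BsaI/T4 ligase, 1 h, 37 °C), PCR and Illumina NextSeq500 sequencing.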
# [2] = biological target: T2, ELK1 (Homo sapiens, UniProt P19419 1-428); details: protein: recombinant; tags: N-terminal GST; dsDNA, one strand shown
# T2 sequence: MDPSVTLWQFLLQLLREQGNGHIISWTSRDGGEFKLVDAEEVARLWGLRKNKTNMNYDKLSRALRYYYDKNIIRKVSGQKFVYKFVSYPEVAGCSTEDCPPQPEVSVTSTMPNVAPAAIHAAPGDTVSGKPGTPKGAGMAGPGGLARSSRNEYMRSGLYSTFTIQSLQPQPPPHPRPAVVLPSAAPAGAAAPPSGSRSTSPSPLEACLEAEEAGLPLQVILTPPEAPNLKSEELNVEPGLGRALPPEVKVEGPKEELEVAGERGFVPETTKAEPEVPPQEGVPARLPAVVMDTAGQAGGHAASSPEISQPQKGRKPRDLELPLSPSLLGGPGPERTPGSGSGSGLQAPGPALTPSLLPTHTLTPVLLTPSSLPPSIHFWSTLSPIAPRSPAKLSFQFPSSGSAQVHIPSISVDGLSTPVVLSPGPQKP
# Procedure, shortened: as §1
# [3] = biological target: T3, GABPA (Homo sapiens, UniProt Q06546 1-454); details: protein: recombinant; tags: N-terminal GST; dsDNA, one strand shown
# T3 sequence: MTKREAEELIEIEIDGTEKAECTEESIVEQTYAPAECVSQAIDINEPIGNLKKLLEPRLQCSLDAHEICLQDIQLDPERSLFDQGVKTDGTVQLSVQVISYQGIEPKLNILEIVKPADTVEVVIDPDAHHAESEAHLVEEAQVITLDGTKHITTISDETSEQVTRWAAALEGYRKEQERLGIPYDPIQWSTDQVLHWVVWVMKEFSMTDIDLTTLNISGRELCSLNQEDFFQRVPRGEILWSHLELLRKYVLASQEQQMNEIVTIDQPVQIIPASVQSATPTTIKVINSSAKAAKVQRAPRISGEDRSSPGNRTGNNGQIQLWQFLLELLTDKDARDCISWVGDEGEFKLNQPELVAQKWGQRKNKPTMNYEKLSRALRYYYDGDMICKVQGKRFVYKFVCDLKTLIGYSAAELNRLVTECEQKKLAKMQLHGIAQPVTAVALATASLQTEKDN
# Procedure, shortened: as §1
# [4] = biological target: T4, ERG (Homo sapiens, UniProt P11308 1-479); details: protein: recombinant; tags: N-terminal GST; dsDNA, one strand shown
# T4 sequence: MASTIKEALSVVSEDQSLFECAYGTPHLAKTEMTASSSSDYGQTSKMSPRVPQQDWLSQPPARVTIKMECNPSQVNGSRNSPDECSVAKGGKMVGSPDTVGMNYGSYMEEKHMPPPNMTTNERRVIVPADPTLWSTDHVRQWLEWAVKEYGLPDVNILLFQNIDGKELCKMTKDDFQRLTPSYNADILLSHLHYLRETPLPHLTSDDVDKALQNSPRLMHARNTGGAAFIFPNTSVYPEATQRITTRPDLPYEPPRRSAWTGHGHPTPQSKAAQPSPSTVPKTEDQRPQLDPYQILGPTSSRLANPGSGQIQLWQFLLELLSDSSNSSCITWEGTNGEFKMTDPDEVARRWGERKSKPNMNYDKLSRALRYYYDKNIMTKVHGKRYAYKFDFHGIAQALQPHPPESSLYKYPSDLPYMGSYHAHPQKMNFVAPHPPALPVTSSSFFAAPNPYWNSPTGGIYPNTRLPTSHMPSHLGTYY
# Procedure, shortened: as §1
# [5] = biological target: ELF1 (Homo sapiens, UniProt P32519 1-619); details: protein: recombinant; tags: N-terminal GST; dsDNA, one strand shown
# Procedure, shortened: as §1
# [6] = biological target: T5, EHF (Homo sapiens, UniProt Q9NZC4 1-300); details: protein: recombinant; tags: N-terminal GST; dsDNA, one strand shown
# T5 sequence: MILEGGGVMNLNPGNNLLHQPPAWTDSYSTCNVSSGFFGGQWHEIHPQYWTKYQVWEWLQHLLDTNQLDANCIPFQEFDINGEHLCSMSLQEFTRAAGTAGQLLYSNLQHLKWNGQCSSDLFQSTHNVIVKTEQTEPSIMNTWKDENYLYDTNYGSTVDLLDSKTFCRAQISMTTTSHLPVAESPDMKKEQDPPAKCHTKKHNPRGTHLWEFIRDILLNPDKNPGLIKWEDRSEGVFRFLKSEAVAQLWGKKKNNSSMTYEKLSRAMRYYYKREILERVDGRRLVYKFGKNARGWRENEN
# Procedure, shortened: as §1
# [7] = biological target: SPI1 (Homo sapiens, UniProt P17947 1-270); details: protein: recombinant; tags: N-terminal GST; dsDNA, one strand shown
# Procedure, shortened: as §1
# [8] = biological target: SPIB (Homo sapiens, UniProt Q01892 1-262); details: protein: recombinant; tags: N-terminal GST; dsDNA, one strand shown
# Procedure, shortened: as §1
# [9] = biological target: T6, ELK3 (Homo sapiens, UniProt P41970 1-407); details: protein: recombinant; tags: N-terminal GST; dsDNA, one strand shown
# T6 sequence: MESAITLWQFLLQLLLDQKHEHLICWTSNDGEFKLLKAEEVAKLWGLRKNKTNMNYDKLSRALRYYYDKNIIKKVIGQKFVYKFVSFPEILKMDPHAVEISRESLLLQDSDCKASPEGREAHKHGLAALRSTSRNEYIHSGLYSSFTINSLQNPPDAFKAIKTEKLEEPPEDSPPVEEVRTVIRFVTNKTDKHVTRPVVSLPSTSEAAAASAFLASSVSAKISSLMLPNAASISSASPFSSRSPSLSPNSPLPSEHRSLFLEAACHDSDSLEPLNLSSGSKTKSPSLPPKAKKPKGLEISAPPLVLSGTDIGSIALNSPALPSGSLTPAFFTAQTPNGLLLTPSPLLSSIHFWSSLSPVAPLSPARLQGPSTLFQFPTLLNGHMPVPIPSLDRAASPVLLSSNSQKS
# Procedure, shortened: as §1
# [10] = biological target: T7, FEV (Homo sapiens, UniProt Q99581 1-238); details: protein: recombinant; tags: N-terminal GST; dsDNA, one strand shown
# T7 sequence: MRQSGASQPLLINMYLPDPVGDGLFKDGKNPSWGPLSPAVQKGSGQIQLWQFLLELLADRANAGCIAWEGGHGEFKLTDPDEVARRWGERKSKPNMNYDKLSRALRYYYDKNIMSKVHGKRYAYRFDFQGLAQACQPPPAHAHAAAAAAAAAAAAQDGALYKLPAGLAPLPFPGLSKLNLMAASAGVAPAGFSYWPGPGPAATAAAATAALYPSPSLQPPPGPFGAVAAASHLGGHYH
# Procedure, shortened: as §1
# [11] = biological target: ETV5 (Homo sapiens, UniProt P41161 1-510); details: protein: recombinant; tags: N-terminal GST; dsDNA, one strand shown
# Procedure, shortened: as §1
# [12] = biological target: HSF1 (Homo sapiens, UniProt Q00613 1-529); details: protein: recombinant; tags: N-terminal GST; chain copies: 3; dsDNA, one strand shown
# Procedure, shortened: as §1
# [13] = biological target: T8, SPIC (Homo sapiens, UniProt Q8N5J4 1-248); details: protein: recombinant; tags: N-terminal GST; dsDNA, one strand shown
# T8 sequence: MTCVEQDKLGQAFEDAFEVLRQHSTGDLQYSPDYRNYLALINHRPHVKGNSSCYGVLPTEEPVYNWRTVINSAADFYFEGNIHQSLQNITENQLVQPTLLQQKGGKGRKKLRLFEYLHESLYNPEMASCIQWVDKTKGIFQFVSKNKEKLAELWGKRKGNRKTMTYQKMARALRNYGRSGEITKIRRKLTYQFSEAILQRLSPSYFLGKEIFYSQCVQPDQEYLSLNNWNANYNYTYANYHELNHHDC
# Procedure, shortened: as §1
# [14] = biological target: ELF4 (Homo sapiens, UniProt Q99607 1-663); details: protein: recombinant; tags: N-terminal GST; dsDNA, one strand shown
# Procedure, shortened: as §1
# [15] = biological target: T9, ELK4 (Homo sapiens, UniProt P28324-2 1-405); details: protein: recombinant; tags: N-terminal GST; dsDNA, one strand shown
# T9 sequence: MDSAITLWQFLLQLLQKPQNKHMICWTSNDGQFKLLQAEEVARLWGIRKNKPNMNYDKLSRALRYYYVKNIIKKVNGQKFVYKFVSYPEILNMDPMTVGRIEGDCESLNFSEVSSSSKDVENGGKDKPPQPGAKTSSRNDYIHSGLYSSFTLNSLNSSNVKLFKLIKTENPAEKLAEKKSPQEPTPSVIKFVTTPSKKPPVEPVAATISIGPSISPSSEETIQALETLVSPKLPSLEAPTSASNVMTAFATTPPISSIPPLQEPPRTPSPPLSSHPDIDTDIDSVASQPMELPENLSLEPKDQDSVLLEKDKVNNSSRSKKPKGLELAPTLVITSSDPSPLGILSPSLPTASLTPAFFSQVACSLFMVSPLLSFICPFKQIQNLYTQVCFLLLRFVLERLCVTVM
# Procedure, shortened: as §1
# [16] = biological target: T10, ETV2 (Homo sapiens, UniProt O00321 1-342); details: protein: recombinant; tags: N-terminal GST; dsDNA, one strand shown
# T10 sequence: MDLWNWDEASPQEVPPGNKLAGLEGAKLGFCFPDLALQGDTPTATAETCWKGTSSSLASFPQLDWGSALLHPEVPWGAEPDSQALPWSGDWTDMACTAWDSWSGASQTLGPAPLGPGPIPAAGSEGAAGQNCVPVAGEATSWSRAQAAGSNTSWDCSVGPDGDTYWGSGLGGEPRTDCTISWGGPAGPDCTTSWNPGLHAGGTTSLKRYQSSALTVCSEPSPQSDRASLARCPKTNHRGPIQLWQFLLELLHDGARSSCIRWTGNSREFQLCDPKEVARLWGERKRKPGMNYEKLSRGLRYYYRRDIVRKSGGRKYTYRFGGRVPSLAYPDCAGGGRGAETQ
# Procedure, shortened: as §1
# [17] = biological target: T11, ELF3 (Homo sapiens, UniProt P78545 1-371); details: protein: recombinant; tags: N-terminal GST; dsDNA, one strand shown
# T11 sequence: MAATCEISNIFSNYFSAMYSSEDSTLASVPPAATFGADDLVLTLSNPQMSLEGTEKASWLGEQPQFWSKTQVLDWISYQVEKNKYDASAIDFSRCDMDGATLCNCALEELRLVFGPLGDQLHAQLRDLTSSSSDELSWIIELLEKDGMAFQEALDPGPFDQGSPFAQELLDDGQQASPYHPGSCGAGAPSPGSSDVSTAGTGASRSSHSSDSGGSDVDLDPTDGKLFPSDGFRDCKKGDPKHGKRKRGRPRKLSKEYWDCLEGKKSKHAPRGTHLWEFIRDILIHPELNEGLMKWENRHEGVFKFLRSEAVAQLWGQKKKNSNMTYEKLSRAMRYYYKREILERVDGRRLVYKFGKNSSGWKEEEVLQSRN
# Procedure, shortened: as §1
# [18] = biological target: CRX (Homo sapiens, UniProt O43186 1-299); details: protein: recombinant; tags: N-terminal GST; dsDNA, one strand shown
# Procedure, shortened: as §1
# [19] = biological target: ETV1 (Homo sapiens, UniProt P50549 1-477); details: protein: recombinant; tags: N-terminal GST; dsDNA, one strand shown
# Procedure, shortened: as §1
# Sequence of SPIB (Q01892 whole entry): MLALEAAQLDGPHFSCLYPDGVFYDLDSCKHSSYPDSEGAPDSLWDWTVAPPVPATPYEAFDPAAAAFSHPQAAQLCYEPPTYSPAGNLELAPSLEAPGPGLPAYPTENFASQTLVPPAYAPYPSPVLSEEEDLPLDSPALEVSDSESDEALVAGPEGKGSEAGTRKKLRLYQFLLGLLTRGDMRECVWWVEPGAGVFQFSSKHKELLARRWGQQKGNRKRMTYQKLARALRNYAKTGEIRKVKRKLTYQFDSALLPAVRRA
# Sequence of HSF1 (Q00613 whole entry): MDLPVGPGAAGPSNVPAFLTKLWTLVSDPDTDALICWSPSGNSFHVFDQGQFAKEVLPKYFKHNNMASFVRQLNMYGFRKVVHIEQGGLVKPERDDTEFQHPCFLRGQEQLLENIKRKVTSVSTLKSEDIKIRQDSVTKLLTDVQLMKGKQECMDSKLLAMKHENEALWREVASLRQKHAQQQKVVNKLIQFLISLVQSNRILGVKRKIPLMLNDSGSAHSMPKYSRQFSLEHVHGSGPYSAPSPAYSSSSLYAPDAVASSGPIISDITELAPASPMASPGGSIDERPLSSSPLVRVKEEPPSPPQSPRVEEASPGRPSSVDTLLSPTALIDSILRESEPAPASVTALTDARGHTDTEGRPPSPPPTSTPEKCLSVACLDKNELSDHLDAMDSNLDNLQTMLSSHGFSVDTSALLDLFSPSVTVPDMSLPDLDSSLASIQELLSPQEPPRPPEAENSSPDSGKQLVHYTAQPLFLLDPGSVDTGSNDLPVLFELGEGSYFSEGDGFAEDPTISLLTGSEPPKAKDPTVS
# Sequence of ETV5 (P41161 whole entry): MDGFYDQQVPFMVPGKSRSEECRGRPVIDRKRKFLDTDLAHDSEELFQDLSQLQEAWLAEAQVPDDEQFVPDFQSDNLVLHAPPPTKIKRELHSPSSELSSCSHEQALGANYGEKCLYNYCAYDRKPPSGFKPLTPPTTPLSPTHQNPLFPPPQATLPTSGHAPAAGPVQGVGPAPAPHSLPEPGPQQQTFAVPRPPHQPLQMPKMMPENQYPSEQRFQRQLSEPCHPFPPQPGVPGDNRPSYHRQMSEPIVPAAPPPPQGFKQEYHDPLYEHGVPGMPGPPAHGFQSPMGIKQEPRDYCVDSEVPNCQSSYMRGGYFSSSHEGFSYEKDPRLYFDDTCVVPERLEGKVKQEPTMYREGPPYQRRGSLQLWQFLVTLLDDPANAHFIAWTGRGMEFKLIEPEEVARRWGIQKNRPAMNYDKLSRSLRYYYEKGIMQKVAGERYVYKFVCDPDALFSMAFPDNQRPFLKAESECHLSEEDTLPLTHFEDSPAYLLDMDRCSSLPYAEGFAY
# Sequence of ELF1 (P32519 whole entry): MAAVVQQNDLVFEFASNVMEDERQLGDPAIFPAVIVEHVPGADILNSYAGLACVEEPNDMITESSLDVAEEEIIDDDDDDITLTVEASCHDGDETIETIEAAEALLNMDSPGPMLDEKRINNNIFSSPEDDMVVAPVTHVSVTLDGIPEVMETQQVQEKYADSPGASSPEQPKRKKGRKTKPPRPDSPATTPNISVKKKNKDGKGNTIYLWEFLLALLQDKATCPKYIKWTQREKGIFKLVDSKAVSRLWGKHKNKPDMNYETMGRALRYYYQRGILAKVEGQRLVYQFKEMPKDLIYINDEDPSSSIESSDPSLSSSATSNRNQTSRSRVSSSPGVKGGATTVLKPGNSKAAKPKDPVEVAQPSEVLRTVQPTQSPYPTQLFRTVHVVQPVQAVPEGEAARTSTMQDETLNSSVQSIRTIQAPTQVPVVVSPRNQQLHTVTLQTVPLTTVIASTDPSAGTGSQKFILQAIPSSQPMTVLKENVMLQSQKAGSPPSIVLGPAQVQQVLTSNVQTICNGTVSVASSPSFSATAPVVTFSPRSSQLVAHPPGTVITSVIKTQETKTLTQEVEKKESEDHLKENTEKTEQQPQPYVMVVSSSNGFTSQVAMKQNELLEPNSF
# Sequence of ELF4 (Q99607 whole entry): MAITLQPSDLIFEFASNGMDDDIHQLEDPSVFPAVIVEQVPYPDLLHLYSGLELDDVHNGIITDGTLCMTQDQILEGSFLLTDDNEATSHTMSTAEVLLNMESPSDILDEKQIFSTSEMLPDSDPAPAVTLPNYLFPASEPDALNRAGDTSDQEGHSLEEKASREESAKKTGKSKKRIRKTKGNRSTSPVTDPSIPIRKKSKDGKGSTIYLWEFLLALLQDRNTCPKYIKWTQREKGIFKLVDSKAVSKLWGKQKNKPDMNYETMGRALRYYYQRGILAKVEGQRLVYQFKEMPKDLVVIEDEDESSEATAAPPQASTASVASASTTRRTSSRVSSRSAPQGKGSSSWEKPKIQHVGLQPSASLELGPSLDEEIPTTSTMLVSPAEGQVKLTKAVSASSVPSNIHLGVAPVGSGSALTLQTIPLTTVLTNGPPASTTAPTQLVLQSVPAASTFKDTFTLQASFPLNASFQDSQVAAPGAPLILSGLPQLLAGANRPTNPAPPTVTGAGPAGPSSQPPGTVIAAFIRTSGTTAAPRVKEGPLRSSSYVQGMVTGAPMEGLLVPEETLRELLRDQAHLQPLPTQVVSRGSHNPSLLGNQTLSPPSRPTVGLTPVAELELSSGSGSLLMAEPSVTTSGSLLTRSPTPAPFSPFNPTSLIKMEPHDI
# Sequence of ETV1 (P50549 whole entry): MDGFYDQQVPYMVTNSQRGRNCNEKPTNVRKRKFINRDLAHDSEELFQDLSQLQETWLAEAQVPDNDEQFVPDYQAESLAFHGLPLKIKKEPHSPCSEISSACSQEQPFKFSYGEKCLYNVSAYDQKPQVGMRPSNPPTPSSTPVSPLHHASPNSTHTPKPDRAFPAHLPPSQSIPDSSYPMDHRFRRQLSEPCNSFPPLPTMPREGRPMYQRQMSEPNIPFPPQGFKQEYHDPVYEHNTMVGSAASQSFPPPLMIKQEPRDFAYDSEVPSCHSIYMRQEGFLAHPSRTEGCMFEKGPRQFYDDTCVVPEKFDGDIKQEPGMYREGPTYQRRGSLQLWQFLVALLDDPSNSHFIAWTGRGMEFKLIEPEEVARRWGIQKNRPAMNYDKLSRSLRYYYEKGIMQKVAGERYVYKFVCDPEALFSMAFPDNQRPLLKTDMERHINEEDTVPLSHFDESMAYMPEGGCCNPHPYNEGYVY
# Sequence of CRX (O43186 whole entry): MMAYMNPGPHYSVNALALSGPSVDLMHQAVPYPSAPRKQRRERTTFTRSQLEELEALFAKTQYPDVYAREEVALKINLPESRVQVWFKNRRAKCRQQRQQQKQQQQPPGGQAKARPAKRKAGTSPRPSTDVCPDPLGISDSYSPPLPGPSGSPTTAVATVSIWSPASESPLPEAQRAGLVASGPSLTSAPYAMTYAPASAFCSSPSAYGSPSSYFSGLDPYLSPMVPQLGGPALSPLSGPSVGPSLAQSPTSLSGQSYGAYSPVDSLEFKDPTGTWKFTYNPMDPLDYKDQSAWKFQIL
sequence,measurement,setting,value
TTTACT,binding signal,[1],"1.41 fold enrichment (6-mer frequency, TF over GST control)"
same,binding signal,[2],"1.56 fold enrichment (6-mer frequency, TF over GST control)"
same,binding signal,[3],"1.53 fold enrichment (6-mer frequency, TF over GST control)"
same,binding signal,[4],"1.43 fold enrichment (6-mer frequency, TF over GST control)"
same,binding signal,[5],"1.43 fold enrichment (6-mer frequency, TF over GST control)"
same,binding signal,[6],"1.51 fold enrichment (6-mer frequency, TF over GST control)"
same,binding signal,[7],"1.46 fold enrichment (6-mer frequency, TF over GST control)"
same,binding signal,[8],"1.37 fold enrichment (6-mer frequency, TF over GST control)"
same,binding signal,[9],"1.41 fold enrichment (6-mer frequency, TF over GST control)"
same,binding signal,[10],"1.41 fold enrichment (6-mer frequency, TF over GST control)"
same,binding signal,[11],"1.44 fold enrichment (6-mer frequency, TF over GST control)"
same,binding signal,[12],"1.69 fold enrichment (6-mer frequency, TF over GST control)"
same,binding signal,[13],"1.44 fold enrichment (6-mer frequency, TF over GST control)"
same,binding signal,[14],"1.5 fold enrichment (6-mer frequency, TF over GST control)"
same,binding signal,[15],"1.66 fold enrichment (6-mer frequency, TF over GST control)"
same,binding signal,[16],"1.29 fold enrichment (6-mer frequency, TF over GST control)"
same,binding signal,[17],"1.65 fold enrichment (6-mer frequency, TF over GST control)"
same,binding signal,[18],"1.95 fold enrichment (6-mer frequency, TF over GST control)"
same,binding signal,[19],"1.48 fold enrichment (6-mer frequency, TF over GST control)"
